Assay results taken from PubChem BioAssay AID1159580 (chemical genetic matrix, 2015).
Several values for one entry are separate records, joined by “and”; a condition that tells them apart may be missing. Identical values can stand only once. Among all 5,500 compounds or so, about 2,000 (36%) were called active. Inconclusive results (about 18%) are left out. Rule as the data show it: active = normalized growth mostly below about 0.91 (no sharp cut-off); inconclusive = no clear call, values can overlap the other calls; inactive = mostly above about 0.92. This is one part of the list.

Experiment: chemical genetic growth profiling, strain panel (AID 1159580);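 also: tested at 20 µM; growth read once vehicle control cultures reached saturation at 30 °C; 1 = growth at the plate median or of vehicle wells; lower values mean less growth of the strain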
Conditions: growth OD

Measured: normalized growth

CC(CCc1ccccc1)NCC(O)c1ccc(O)c(C(N)=O)c1 (stereo not given)
inactive: S. cerevisiae deletion strains, locus YJR075W, strain HOC1, stronger effect = lower value 1 | S. cerevisiae deletion strains, locus YKL009W, strain mrt4, stronger effect = lower value 1.01 | S. cerevisiae deletion strains, locus YKL068W, stronger effect = lower value 1.01 | S. cerevisiae deletion strains, locus YKL085W, strain MDH1 (second series), stronger effect = lower value 1.01 | S. cerevisiae deletion strains, locus YKL085W, strain MDH1, stronger effect = lower value 1.01 | S. cerevisiae deletion strains, locus YKL160W, strain elf1, stronger effect = lower value 1 | S. cerevisiae deletion strains, locus YKL190W, strain CNB1, stronger effect = lower value 1 | S. cerevisiae deletion strains, locus YKR001C, strain vps1, stronger effect = lower value 1.03 | S. cerevisiae deletion strains, locus YKR026C, strain gcn3, stronger effect = lower value 1.01 | S. cerevisiae deletion strains, locus YKR091W, strain srl3, stronger effect = lower value 0.997 | S. cerevisiae deletion strains, locus YLL001W, strain dnm1, stronger effect = lower value 1 | S. cerevisiae deletion strains, locus YLL026W, stronger effect = lower value 1 | S. cerevisiae deletion strains, locus YLL041C, strain sdh2, stronger effect = lower value 1 | S. cerevisiae deletion strains, locus YLR027C, strain aat2, stronger effect = lower value 0.992 | S. cerevisiae deletion strains, locus YLR039C, strain RIC1, stronger effect = lower value 1.05 | S. cerevisiae deletion strains, locus YLR058C, strain SHM2, stronger effect = lower value 1 | S. cerevisiae deletion strains, locus YLR102C, strain apc9, stronger effect = lower value 1.01 | S. cerevisiae deletion strains, locus YLR113W, strain HOG1, stronger effect = lower value 1.08 | S. cerevisiae deletion strains, locus YLR221C, strain rsa3, stronger effect = lower value 1.01 | S. cerevisiae deletion strains, locus YLR258W, strain gsy2, stronger effect = lower value 1.01 | S. cerevisiae deletion strains, locus YLR262C, strain YPT6 (second series), stronger effect = lower value 1.02 | S. cerevisiae deletion strains, locus YLR262C, strain YPT6, stronger effect = lower value 1.04 | S. cerevisiae deletion strains, locus YLR268W, strain sec22, stronger effect = lower value 1.02 | S. cerevisiae deletion strains, locus YLR320W, strain mms22, stronger effect = lower value 1.02 | S. cerevisiae deletion strains, locus YLR330W, strain CHS5, stronger effect = lower value 1.01 | S. cerevisiae deletion strains, locus YLR342W, strain FKS1 (second series), stronger effect = lower value 1.08 | S. cerevisiae deletion strains, locus YLR342W, strain FKS1, stronger effect = lower value 1.01 | S. cerevisiae deletion strains, locus YLR357W, strain rsc2, stronger effect = lower value 0.96 | S. cerevisiae deletion strains, locus YLR370C, strain arc18, stronger effect = lower value 1 | S. cerevisiae deletion strains, locus YLR371W, strain rom2, stronger effect = lower value 1.02 | S. cerevisiae deletion strains, locus YLR384C, strain iki3, stronger effect = lower value 1.02 | S. cerevisiae deletion strains, locus YLR418C, strain cdc73, stronger effect = lower value 1.06 | S. cerevisiae deletion strains, locus YML016C, strain PPZ1, stronger effect = lower value 1.01 | S. cerevisiae deletion strains, locus YML032C, strain rad52, stronger effect = lower value 0.996 | S. cerevisiae deletion strains, locus YML120C, strain ndi1, stronger effect = lower value 1.01 | S. cerevisiae deletion strains, locus YML124C, strain tub3, stronger effect = lower value 1.01 | S. cerevisiae deletion strains, locus YMR058W, strain fet3, stronger effect = lower value 1 | S. cerevisiae deletion strains, locus YMR078C, strain ctf18, stronger effect = lower value 1.01 | S. cerevisiae deletion strains, locus YMR125W, strain sto1, stronger effect = lower value 0.997 | S. cerevisiae deletion strains, locus YMR129W, stronger effect = lower value 1.01 | S. cerevisiae deletion strains, locus YMR205C, strain PFK2, stronger effect = lower value 1.01 | S. cerevisiae deletion strains, locus YMR223W, strain ubp8, stronger effect = lower value 1.04 | S. cerevisiae deletion strains, locus YMR231W, strain pep5, stronger effect = lower value 1.01 | S. cerevisiae deletion strains, locus YMR263W, strain SAP30, stronger effect = lower value 0.988 | S. cerevisiae deletion strains, locus YMR307W, strain GAS1, stronger effect = lower value 1.04 | S. cerevisiae deletion strains, locus YNL067W, strain RPL9B, stronger effect = lower value 0.988 | S. cerevisiae deletion strains, locus YNL071W, strain lat1, stronger effect = lower value 1 | S. cerevisiae deletion strains, locus YNL153C, strain GIM3, stronger effect = lower value 0.979 and 1.02 | S. cerevisiae deletion strains, locus YNL175C, strain NOP13, stronger effect = lower value 1.01 | S. cerevisiae deletion strains, locus YNL183C, strain NPR1, stronger effect = lower value 0.986 | S. cerevisiae deletion strains, locus YNL197C, strain WHI3, stronger effect = lower value 0.999 | S. cerevisiae deletion strains, locus YNL209W, strain ssb2, stronger effect = lower value 1.01 | S. cerevisiae deletion strains, locus YNL224C, strain SQS1, stronger effect = lower value 1.01 | S. cerevisiae deletion strains, locus YNL233W, strain BNI4, stronger effect = lower value 0.994 | S. cerevisiae deletion strains, locus YNL248C, strain rpa49, stronger effect = lower value 0.998 | S. cerevisiae deletion strains, locus YNL250W, strain rad50, stronger effect = lower value 1.03 | S. cerevisiae deletion strains, locus YNL271C, strain bni1, stronger effect = lower value 1.01 | S. cerevisiae deletion strains, locus YNL298W, strain CLA4, stronger effect = lower value 1.02 | S. cerevisiae deletion strains, locus YNL307C, strain MCK1, stronger effect = lower value 1.03 | S. cerevisiae deletion strains, locus YNL322C, strain KRE1 (second series), stronger effect = lower value 0.993 | S. cerevisiae deletion strains, locus YNL322C, strain KRE1, stronger effect = lower value 0.998 | S. cerevisiae deletion strains, locus YNR049C, strain mso1, stronger effect = lower value 0.999 | S. cerevisiae deletion strains, locus YNR052C, strain pop2, stronger effect = lower value 1.02 | S. cerevisiae deletion strains, locus YOL006C, strain TOP1, stronger effect = lower value 0.976 | S. cerevisiae deletion strains, locus YOL012C, strain htz1 0.754 | S. cerevisiae deletion strains, locus YOL147C, strain pex11, stronger effect = lower value 1.01 | S. cerevisiae deletion strains, locus YOR001W, strain rrp6, stronger effect = lower value 1.02 | S. cerevisiae deletion strains, locus YOR061W, strain CKA2, stronger effect = lower value 1.01 | S. cerevisiae deletion strains, locus YOR069W, strain VPS5, stronger effect = lower value 1 | S. cerevisiae deletion strains, locus YOR070C, strain gyp1, stronger effect = lower value 0.996 | S. cerevisiae deletion strains, locus YOR080W, strain dia2, stronger effect = lower value 0.999 | S. cerevisiae deletion strains, locus YOR083W, strain WHI5 (second series), stronger effect = lower value 1.02 | S. cerevisiae deletion strains, locus YOR083W, strain WHI5, stronger effect = lower value 1.01 | S. cerevisiae deletion strains, locus YOR106W, strain vam3, stronger effect = lower value 1.02 | S. cerevisiae deletion strains, locus YOR136W, strain idh2, stronger effect = lower value 1 | S. cerevisiae deletion strains, locus YOR144C, strain elg1, stronger effect = lower value 1.01 | S. cerevisiae deletion strains, locus YOR184W, strain ser1, stronger effect = lower value 1.01 | S. cerevisiae deletion strains, locus YOR231W, strain MKK1, stronger effect = lower value 1.07 | S. cerevisiae deletion strains, locus YOR265W, strain rbl2, stronger effect = lower value 0.992 | S. cerevisiae deletion strains, locus YOR270C, strain vph1, stronger effect = lower value 1.04 | S. cerevisiae deletion strains, locus YOR290C, strain snf2, stronger effect = lower value 1.03 | S. cerevisiae deletion strains, locus YOR316C, strain cot1, stronger effect = lower value 1.02 | S. cerevisiae deletion strains, locus YPL051W, strain arl3, stronger effect = lower value 1 | S. cerevisiae deletion strains, locus YPL055C, strain LGE1, stronger effect = lower value 0.945 and 0.997 | S. cerevisiae deletion strains, locus YPL078C, strain atp4, stronger effect = lower value 1 | S. cerevisiae deletion strains, locus YPL106C, strain sse1, stronger effect = lower value 1.01 | S. cerevisiae deletion strains, locus YPL240C, strain hsp82, stronger effect = lower value 1.01 | S. cerevisiae deletion strains, locus YPL241C, strain CIN2, stronger effect = lower value 1 | S. cerevisiae deletion strains, locus YPL256C, strain CLN2, stronger effect = lower value 1.04 | S. cerevisiae deletion strains, locus YPR119W, strain clb2, stronger effect = lower value 1.02 | S. cerevisiae deletion strains, locus YPR141C, strain kar3, stronger effect = lower value 1.01 | S. cerevisiae deletion strains, locus YPR163C, strain tif3, stronger effect = lower value 1.03 | S. cerevisiae deletion strains, locus YPR167C, strain met16, stronger effect = lower value 1.01 | S. cerevisiae deletion strains, strain wtn01, stronger effect = lower value 1.03 | S. cerevisiae strains, strain wild type, stronger effect = lower value 1
